Bioassay records deposited in PubChem BioAssay by several laboratories.
Hits are enriched below; roughly 3.7% of the tested compounds scored in any of these assays.
PfHsp90 yeast 2 – inhibits growth of yeast expressing Plasmodium falciparum Hsp90 | S. cerevisiae expressing PfHsp90, BacTiter-Glo ATP, 48 h; yeast lacking PDR1 and PDR3 efflux regulators | inhibition, % at 9.4 µM | 0.32% of 310,000 active;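 active means every replicate shows inhibition above about 80%, whatever the replicate mean, limit read from the data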;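 further: 0% = DMSO neutral controls and 100% = 20 µM radicicol positive controls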
tim10-1 inh – growth inhibitors of tim10-1 mutant yeast | S. cerevisiae tim10-1 ts strain growth, BacTiter-Glo, 24 h | inhibition, % at 20 µM | 2.2% of 330,000 active;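 active means inhibition of at least 40%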;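 further: mutant grown at 25 °C; 0% = DMSO wells with yeast and 100% = wells holding no yeast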
TIM10 inh – inhibits growth of TIM10 yeast strain; S. cerevisiae TIM10 strain growth, BacTiter-Glo luminescence, 24 h; inhibition, % at 10 µM; 1.4% of 330,000 active;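 active means inhibition of 40% or more at the single tested concentration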;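 further: wild-type TIM10 isogenic control strain grown at permissive 25 °C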
V-ATPase pHluor – alters yeast V-ATPase proton transport | S. cerevisiae, pHLuorin cytosolic pH fluorescence | response, % at 10 µM | 0.37% of 350,000 active | AID 504577; in the data active means response mostly above about 7.3%, no sharp cut-off; inactive means mostly below about 5.4%; further: actives read high
tim23-1 inh – tim23-1 yeast growth inhibition | S. cerevisiae tim23-1 growth, BacTiter-Glo luminescence, 24 h | 1.3% of 330,000 active | AID 463212 | inhibition, % at 20 µM;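 active means growth inhibition of the mutant yeast at or above 50%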;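 further: temperature-sensitive mutant grown at 25 °C; plate controls were DMSO-treated mutant yeast for no effect and medium wells lacking yeast for full effect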
tim10-1 conf – confirmation of tim10-1 mutant yeast growth inhibitors; shares compounds with tim10-1 inh; inhibition, % at 20 µM; 56% of 7,400 active; S. cerevisiae tim10-1 ts strain growth, BacTiter-Glo, 24 h;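 active means inhibition of yeast growth at or above a set limit in either of two repeat tests at 20 µM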;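 further: tim10-1 mutant grown at permissive 25 °C to find synthetic lethal compounds; 0% = DMSO yeast wells and 100% = medium wells without yeast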
tim10 confirm – TIM10 yeast growth inhibition, confirmed; 63% of 4,600 active; inhibition, % at 10 µM; S. cerevisiae tim10 strain growth, BacTiter-Glo luminescence, 24 h; shares compounds with TIM10 inh;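 active means inhibition of yeast growth at or above a set limit in either of two replicates at 10 µM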;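 further: this counterscreen used the strain with wild-type TIM10; 0% = yeast with DMSO and 100% = medium wells lacking yeast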
tim23-1 conf – tim23-1 yeast growth inhibition, confirmed; inhibition, % at 20 µM; S. cerevisiae tim23-1 growth, BacTiter-Glo luminescence, 24 h; shares compounds with tim23-1 inh; 83% of 4,400 active;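 active means inhibition above about 39% in either of two replicate wells at 20 µM, limit read from the data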;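 further: temperature-sensitive tim23-1 mutant grown at 25 °C; 0% = DMSO wells with yeast and 100% = medium wells without yeast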
* marks the source's active call; other numbers are inactive results; nt = not tested or not shown.

SMILES	PfHsp90 yeast 2	tim10-1 inh	TIM10 inh	V-ATPase pHluor	tim23-1 inh	tim10-1 conf	tim10 confirm	tim23-1 conf
COc1ccc(-c2cc(-c3cc(OC)ccc3O)[nH]n2)cc1	nt	44*	51*	-1	59*	29*	42*	61*
N#C/C(=C\c1c(Cl)cccc1Cl)c1nc2ccccc2o1	-45	73*	40*	-2	62*	75*	-15	74*
CCOc1cccc(NCc2cc3c(C(C)(C)C)nn(-c4ccccc4)c3[nH]c2=O)c1	-12	50*	42*	-5	68*	42*	25	65*
Cn1cc(Cl)c(C(=O)Nc2nc3ccc(Cl)cc3s2)n1	-8	-1	-4	-1	1	nt	nt	nt
Cc1ccc(C(=O)Nc2cccc(NC(=O)c3cccs3)c2)c(C)c1	0	47*	21	3	53*	36*	nt	50*
CC(=O)Nc1ccc(-c2cc(C(=O)O)c3cc4ccccc4cc3n2)cc1	nt	nt	nt	0	nt	nt	nt	nt
COc1ccc(OCC(=O)Nc2ccc(N3CCOCC3)c(Cl)c2)cc1	-9	17	11	0	26	nt	nt	nt
O=C(Nc1ccccc1Cl)N1CCCN(c2nc(-c3ccccc3)ns2)CC1	-5	43*	46*	-2	55*	28	33*	45*
CC(=O)N(C(C)=O)N1C(=O)/C(=C/c2ccc(Cl)cc2)SC1=S	114*	64*	57*	1	75*	58*	80*	39*
Cc1ccc(-c2noc(CC(=O)c3ccc([N+](=O)[O-])cc3)n2)cc1	1	nt	nt	-3	nt	nt	nt	nt
Fc1ccc(-n2cc(-c3ccccc3)c3c(=S)nc[nH]c32)cc1	-33	63*	24	-2	65*	13	nt	33
Oc1ccccc1N=Cc1c(O)ccc2oc3c(c12)CCCC3	-55	47*	38	-6	52*	55*	nt	73*
CC(C)Sc1nc(N)nc(-c2cccs2)c1C#N	-194	48*	24	-3	65*	29	nt	19
CCOC(=O)c1sc2nc(CSc3ccccc3)nc(N3CCC(C(N)=O)CC3)c2c1C	26	-18	6	-1	36	nt	nt	nt
CCN1CCN(CCCNC(=O)c2ccc(/C=C3/Oc4ccccc4N(Cc4cccc(C)c4)C3=O)cc2)CC1	35	49*	-2	-1	57*	7	nt	48*
CCN(CC)CC(O)c1ccc2ccc3ccc(O)cc3c2c1 (configuration not stated)	23	nt	nt	-2	nt	nt	nt	nt
CCOC(=O)CSc1nc2sc3c(c2c(=O)n1-c1ccccc1)CCN(C(C)C)C3	2	10	-11	-4	9	nt	nt	nt
CCCSC1=C(C#N)C(c2ccccc2OCC)CC(=O)N1 (configuration not stated)	11	-5	1	1	6	nt	nt	nt
COc1cccc(NC(=O)CN(C2=NC3CS(=O)(=O)CC3S2)c2cccc(C)c2)c1 (configuration not stated)	-7	6	3	-1	9	nt	nt	nt
CCOc1ccc(C(=O)N2CCN(S(=O)(=O)c3cccs3)CC2)c(OCC)c1	14	31	19	-2	24	nt	nt	nt
O=C(/C(=C\c1ccccc1)c1nc2ccccc2[nH]1)c1ccc(Cl)cc1	104*	43*	40	-1	51*	34*	nt	62*
CC(=O)n1c2c(c3ccccc31)OC(N)=C(C#N)C2c1ccc(C(C)C)cc1 (configuration not stated)	13	42*	35	-2	55*	37*	nt	52*
O=C(/C=C/c1cccc([N+](=O)[O-])c1)Nc1ccc(NC(=O)c2cccs2)cc1	9	16	-27	0	-6	nt	nt	nt
COc1ccc(OC)c(S(=O)(=O)NCC(c2ccco2)N2CCc3ccccc3C2)c1 (configuration not stated)	nt	27	18	-1	22	nt	nt	nt
CC(Oc1ccccc1)C(=O)N1CCC2(CC1)Oc1ccc(Cl)cc1C(=O)C21CC(c2ccccc2)=NO1 (configuration not stated)	nt	30	21	nt	30	nt	nt	nt
SMILES	PfHsp90 yeast 2	tim10-1 inh	TIM10 inh	V-ATPase pHluor	tim23-1 inh	tim10-1 conf	tim10 confirm	tim23-1 conf
CCc1nn(CCCC(=O)NCc2ccccc2Br)c(=O)c2cc3occc3n12	17	43*	3	2	50*	-4	nt	54*
Nc1nonc1-n1nnc(C(=O)N/N=C/c2cc(Br)ccc2O)c1CNc1ccccc1	40	61*	48*	-4	51*	-6	54*	54*
N#C/C(=C\c1cc2c(cc1Br)OCO2)C(=O)NCC1CCCO1 (configuration not stated)	-5	67*	65*	-2	87*	67*	72*	78*
NC(=O)C1CCN(C(=O)NC2CC(=O)N(c3ccc4c(c3)OCCO4)C2)CC1 (configuration not stated)	21	-6	-7	-1	-8	nt	nt	nt
N#C/C(=C\c1c(Cl)cccc1Cl)c1nc2ccccc2[nH]1	-12	63*	48*	-2	61*	53*	52*	73*
CC(C)=NOc1cc(NC(=O)CCl)cc([N+](=O)[O-])c1	-10	52*	31	1	66*	28	nt	47*
CCn1c(=O)c2c(nc3n2CCCN3Cc2ccccc2)n(C)c1=O	11	28	-12	5	14	nt	nt	nt
O=C(c1ccc2c(c1)OCO2)N1CCN(CCN2C(=O)c3cccc4cccc(c34)C2=O)CC1	13	nt	nt	0	nt	nt	nt	nt
Cc1cc(S(=O)(=O)N2CCCCC2)ccc1OCC(=O)N1CCOCC1	-11	-2	0	0	1	nt	nt	nt
CCOc1ccc(NCc2nnc(SCc3ccc(Cl)cc3)n2-c2ccccc2)cc1	7	46*	47*	-2	52*	42*	-24	56*
CC1=C(C)/C(=N\OS(=O)(=O)c2ccccc2)C=CC1=O	106*	94*	95*	16	50*	93*	9	94*
C[C@H](CO)N1C[C@H](C)[C@H](CN(C)C(=O)Nc2ccc3c(c2)OCCO3)OCc2cnnn2CCCC1=O	nt	nt	nt	0	nt	nt	nt	nt
CN(CC(=O)Nc1ccc(F)c(F)c1F)C(=O)c1cc(S(=O)(=O)N(C)C)ccc1N1CCCC1	-15	nt	nt	0	nt	nt	nt	nt
CCNC(=S)N/N=C/c1ccc(-c2ccccc2)o1	-10	44*	28	1	53*	33*	nt	36
Cc1[nH]n(C(N)=S)c(=O)c1N=Nc1ccc([N+](=O)[O-])cc1Cl	-23	45*	23	0	58*	52*	nt	67*
O=C(O)c1ccc(-n2nc(C(F)(F)F)c3c2-c2ccoc2CC3)cc1	nt	16	3	1	14	nt	nt	nt
CN(C)c1ccc(C(C(=O)NC2CCCC2)N(C(=O)c2csnn2)C2CC2)cc1 (configuration not stated)	-1	-4	-1	2	6	nt	nt	nt
N/C(=N\OC(=O)CCC1CCCC1)c1ccncc1	-6	11	13	1	3	nt	nt	nt
COc1ccccc1C1CC(=O)Oc2cc(C)c(Cl)cc21 (configuration not stated)	-29	15	-3	0	46	nt	nt	nt
Cc1ccccc1C(=O)Nc1sc(C)c(C)c1C(=O)c1ccccc1	-26	14	-9	2	-10	nt	nt	nt
